{
  "source": "PubChem BioAssay AID431",
  "about": "(Sanford-Burnham Center for Chemical Genomics, 2006)",
  "note": "The whole screen tested about 63,000 compounds, of which about 1,100 (1.7%) were called active. Many of the other results were omitted from the sample, so actives are more common in it than they were. Potency and affinity values are given separately. A number with no mark means an inactive call.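 The calls were made as follows: active = compounds whose percent cytotoxicity in the single-dose primary screen, scaled between solvent and toxic-drug controls, exceeds 50; inactive = the rest.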",
  "data": [
    {"assay": "viability loss of HPDE-C7K cells – cell-based, fluorescence, HTS, primary screen (AID 431);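 also: 0% = DMSO solvent wells and 100% = doxorubicin-treated wells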", "settings": "HPDE-C7K KRASV12 cells, Alamar Blue viability, 48 h; at 10 µM; active compounds read high", "values": [
      {"smiles": "CCOC(=O)Cn1nnnc1C(CC)N(Cc1cccs1)Cc1cc2cc(C)ccc2[nH]c1=O", "note": "(stereo unspecified)", "cytotoxicity": "-3.3%"},
      {"smiles": "Cc1cccc(NC(=O)c2oc3c(c2C)C(=O)CC(C)(C)C3)n1", "cytotoxicity": "-12.7%"},
      {"smiles": "Clc1ccccc1CNc1ncnc2nc[nH]c12", "cytotoxicity": "-10.1%"},
      {"smiles": "CCc1cc(C(=O)Cc2ccc(F)cc2)c(O)cc1O", "cytotoxicity": "50.9% (active)"},
      {"smiles": "COC(=O)c1ccc(OC(=O)c2ccccn2)cc1", "cytotoxicity": "-2%"},
      {"smiles": "Cc1ccc(SC(C)C(=O)NCC(C)C)cc1", "note": "(stereo unspecified)", "cytotoxicity": "0%"},
      {"smiles": "CCOC(=O)c1ccc(NC(=O)c2nn(CC)cc2Br)cc1", "cytotoxicity": "0.8%"},
      {"smiles": "Cc1cc(NCCCN)nc(-c2ccccc2O)n1", "cytotoxicity": "22.2%"},
      {"smiles": "Cc1cc2c(c(=O)n1CCN(C)C)C(c1ccncc1)C(C#N)=C(N)O2", "note": "(stereo unspecified)", "cytotoxicity": "20.9%"},
      {"smiles": "COCCn1c(=S)[nH]c2cc(C(=O)N3CCN(c4ccccc4OC)CC3)ccc2c1=O", "cytotoxicity": "6.7%"},
      {"smiles": "COc1ccc(NC(=O)CSC2=C(C#N)C(c3ccco3)C3=C(CCCC3=O)N2)c(OC)c1", "note": "(stereo unspecified)", "cytotoxicity": "-2.7%"},
      {"smiles": "Cc1noc(C)c1CSc1nnc(-c2ccncc2)n1-c1cccc(Cl)c1C", "cytotoxicity": "-13.5%"},
      {"smiles": "N#Cc1c2n(cnc1=O)CCCCC2", "cytotoxicity": "0%"},
      {"smiles": "COc1ccc(OC)c(NS(=O)(=O)c2ccc(N3CCCC3=O)cc2)c1", "cytotoxicity": "79.5% (active)"},
      {"smiles": "CCOC(=O)c1c(C)[nH]c(C(=O)OCC(=O)N2CCc3ccccc32)c1C", "cytotoxicity": "-21.3%"},
      {"smiles": "Cc1ccc(NC(=O)c2cc(NC(=O)c3ccco3)ccc2N2CCCCC2)cc1", "cytotoxicity": "19.3%"},
      {"smiles": "CCOc1ccccc1Nc1ccc(C(=O)O)cc1NC(C)=O", "cytotoxicity": "0.6%"},
      {"smiles": "O=C1CC(c2ccccc2)CC2=C1CN(C1CCCCC1)CN2", "note": "(stereo unspecified)", "cytotoxicity": "22%"},
      {"smiles": "Cc1ccc2nc(NC3=NCN(Cc4ccc5c(c4)OCO5)CN3)nc(C)c2c1", "cytotoxicity": "12.9%"},
      {"smiles": "Cc1ccc(-c2cc(-c3ccc(F)cc3)nc(N)c2C#N)o1", "cytotoxicity": "4.4%"},
      {"smiles": "N#Cc1cc(Oc2cccc3cccnc23)c(-n2nnc3ccccc32)cc1C#N", "cytotoxicity": "74.9% (active)"},
      {"smiles": "O=C(O)c1ccc(Cl)c(S(=O)(=O)NCc2ccco2)c1", "cytotoxicity": "-11.1%"},
      {"smiles": "C=CCn1c(SCC(=O)NCc2ccco2)nnc1-c1ccc2ccccc2n1", "cytotoxicity": "16.6%"},
      {"smiles": "COc1ccc(-c2onc(C)c2-c2ccccc2)c(O)c1", "cytotoxicity": "15.1%"},
      {"smiles": "N#C/C(C(N)=O)=c1/ccc2c(c1)N1C3=C(CCCC3)CC3CCCCC31N=2", "note": "(stereo unspecified)", "cytotoxicity": "66.4% (active)"},
      {"smiles": "O=C(N1CCN(c2ccccn2)CC1)N1c2ccccc2Sc2ccccc21", "cytotoxicity": "66.6% (active)"},
      {"smiles": "Cc1ccccc1Cn1cc(NC(=O)c2noc3c2CC(C(C)(C)C)CC3)cn1", "note": "(stereo unspecified)", "cytotoxicity": "-6.5%"},
      {"smiles": "c1ccc(-c2oc3ncnc(NCCCn4ccnc4)c3c2-c2ccccc2)cc1", "cytotoxicity": "17.3%"},
      {"smiles": "COc1ccc(-c2nnn(CC(=O)c3ccc4c(c3)OCCO4)n2)cc1OC", "cytotoxicity": "0.3%"},
      {"smiles": "COc1ccc(NC2=NC3(CCCCC3)N=C(N)N2)cc1", "cytotoxicity": "10.1%"},
      {"smiles": "CCNC(=O)C1CC(=O)N(Cc2ccc3c(c2)OCO3)C(=Nc2ccc(OCC)cc2)S1", "note": "(stereo unspecified)", "cytotoxicity": "10%"},
      {"smiles": "Cc1nn2c(N3CCOCC3)c3c(nc2c1-c1ccccc1)CCCC3", "cytotoxicity": "8.5%"},
      {"smiles": "Cn1c(NCCN2CCOCC2)nc2c1c(=O)n(Cc1cccc(Cl)c1)c(=O)n2C", "cytotoxicity": "22.4%"},
      {"smiles": "Cc1cccc(CN2CCN(c3ccccn3)CC2)c1", "cytotoxicity": "-9.1%"},
      {"smiles": "CCCOc1c(OC)cccc1C1CC(=O)Nc2cc3c(cc21)OCCO3", "note": "(stereo unspecified)", "cytotoxicity": "68.7% (active)"},
      {"smiles": "O=C(c1ccco1)N1C2C=CC(C2)C1(C(F)(F)F)C(F)(F)F", "note": "(stereo unspecified)", "cytotoxicity": "0.4%"},
      {"smiles": "Cc1cc(C)nc(/N=C2\\NC(=O)CC(C(=O)O)N2c2ccc(Oc3ccccc3)cc2)n1", "note": "(stereo unspecified)", "cytotoxicity": "3.8%"},
      {"smiles": "CCN1CCN(c2ncnc3c2cnn3-c2ccc(C)cc2C)CC1", "cytotoxicity": "11.6%"},
      {"smiles": "CC1(C)Cc2c(C#N)c(N3CCN(C(=O)c4ccco4)CC3)nc(-c3ccco3)c2CS1", "cytotoxicity": "44.2%"},
      {"smiles": "CC(C)N(Cc1nc(-c2ccc(Cl)cc2)no1)C(=O)CCCN1C(=O)c2ccccc2C1=O", "cytotoxicity": "3.9%"},
      {"smiles": "Cc1cc(C)n(CC(O)Cn2c3ccccc3c3ccccc32)c(=O)n1", "note": "(stereo unspecified)", "cytotoxicity": "11.5%"},
      {"smiles": "Cc1ccc(O)c(-c2cc(C(=O)Nc3ccc(S(=O)(=O)N4CC(C)OC(C)C4)cc3)[nH]n2)c1", "note": "(stereo unspecified)", "cytotoxicity": "-13.4%"},
      {"smiles": "O=C(c1ccccc1C(=O)N1CCN(c2ccccc2F)CC1)N1CCN(c2ccccc2F)CC1", "cytotoxicity": "4%"},
      {"smiles": "Cc1ccc(C)c(S(=O)(=O)NC(CCC(N)=O)C(=O)O)c1", "note": "(stereo unspecified)", "cytotoxicity": "5%"},
      {"smiles": "O=C(c1cc2cc(Br)ccc2oc1=O)N1CCN(c2ccccn2)CC1", "cytotoxicity": "-8.8%"},
      {"smiles": "CC1CN(c2nnnn2-c2ccccc2)CC(C)O1", "note": "(stereo unspecified)", "cytotoxicity": "-6.4%"},
      {"smiles": "N#CC1=C(SCC(=O)c2ccccc2)NC2=C(C(=O)CCC2)C1c1ccco1", "note": "(stereo unspecified)", "cytotoxicity": "41.2%"},
      {"smiles": "COc1ccc(C2C(C(=O)Nc3ccccc3OC)=C(C)Nc3ncnn32)cc1", "note": "(stereo unspecified)", "cytotoxicity": "-6.4%"},
      {"smiles": "CCCCCOC(=O)c1[nH]c2c(c1C)C(=O)CC(c1ccco1)C2", "note": "(stereo unspecified)", "cytotoxicity": "51.4% (active)"},
      {"smiles": "Cc1nc(SCc2c(F)cccc2Cl)c2c(=O)n(C)c(=O)n(C)c2n1", "cytotoxicity": "-12.8%"},
      {"smiles": "CCN(CC)C(=O)Oc1ccc2c(=O)c(-c3ccc(OC)cc3)c(C)oc2c1", "cytotoxicity": "4.7%"},
      {"smiles": "NC(=O)C1CCN(C(=O)CN(c2cccc(C(F)(F)F)c2)S(=O)(=O)c2ccccc2)CC1", "cytotoxicity": "-1.4%"},
      {"smiles": "Cc1ccccc1CS(=O)(=O)CCC(=O)N1CCN(c2ccc(N3CCOCC3)nn2)CC1", "cytotoxicity": "3.2%"},
      {"smiles": "CC1CCCN(S(=O)(=O)c2ccc(C(=O)Nc3nnc(-c4ccccc4Cl)o3)cc2)C1", "note": "(stereo unspecified)", "cytotoxicity": "63.8% (active)"},
      {"smiles": "CC(=O)Nc1cc2c(cc1C(=O)c1ccc(C)cc1)OCCO2", "cytotoxicity": "0.7%"},
      {"smiles": "CC(C)Oc1ccc(NC(=O)Oc2ccccc2)cc1", "cytotoxicity": "3.4%"},
      {"smiles": "COCCNC(=O)c1c(N)n(CCCn2ccnc2)c2nc3ccccc3nc12", "cytotoxicity": "6.1%"},
      {"smiles": "Cc1c(C)c2cc(Cl)c(OCc3nn[nH]n3)cc2oc1=O", "cytotoxicity": "-12%"},
      {"smiles": "CCCOC(=O)CSC1=C(C#N)C(c2ccc3c(c2)OCO3)CC(=O)N1", "note": "(stereo unspecified)", "cytotoxicity": "61.7% (active)"},
      {"smiles": "COc1ccc(C2=Nn3c(nnc3-c3ccccn3)SC2)cc1OC", "cytotoxicity": "-4.6%"},
      {"smiles": "COc1ccc(-c2oc3ncnc(NCCCN4CCOCC4)c3c2-c2ccc(OC)cc2)cc1", "cytotoxicity": "107% (active)"},
      {"smiles": "O=C(O)COc1ccc2nsnc2c1Cl", "cytotoxicity": "-27.6%"},
      {"smiles": "Cc1nn(C)cc1C1C2=C(CC(C)(C)CC2=O)OC2=C1C(=O)CC(C)(C)C2", "cytotoxicity": "2.9%"},
      {"smiles": "CCOc1ccc(-n2cnnn2)cc1S(=O)(=O)NCc1ccccc1", "cytotoxicity": "4.1%"},
      {"smiles": "O=[n+]1c2c(n([O-])c3cc(F)ccc31)CCCC2", "cytotoxicity": "0.3%"},
      {"smiles": "CCOC(=O)CSC1=C(C#N)C(c2ccc(C)o2)CC(=O)N1", "note": "(stereo unspecified)", "cytotoxicity": "67.9% (active)"},
      {"smiles": "Cc1cc(Nc2ccc(Br)cc2F)n2nc(C)nc2n1", "cytotoxicity": "3.9%"},
      {"smiles": "COC(=O)c1sccc1NC(=O)c1ccc(OC)cc1", "cytotoxicity": "13.2%"},
      {"smiles": "O=C(Nc1sc2c(c1C(=O)O)CCC2)c1cccs1", "cytotoxicity": "5.8%"},
      {"smiles": "Cc1ccc2cccc(OCC(=O)NCc3ccco3)c2n1", "cytotoxicity": "-8.8%"},
      {"smiles": "COc1ccc(CCNC(=O)COc2ccc(S(=O)(=O)N3CCOCC3)cc2)cc1", "cytotoxicity": "8.2%"},
      {"smiles": "COc1ccc(-n2c(Cc3cccn3C)nnc2SCC(=O)Nc2ccc(Cl)cc2)cc1", "cytotoxicity": "48.9%"},
      {"smiles": "Cc1ccccc1N1CCN(C(=O)C2CCCCC2)CC1", "cytotoxicity": "-1%"},
      {"smiles": "O=C(c1ccc(Br)o1)N1CCN(Cc2ccc3c(c2)OCO3)CC1", "cytotoxicity": "-4.9%"},
      {"smiles": "Cc1cccc(-n2ncc3c(NC4CCCCC4)ncnc32)c1", "cytotoxicity": "11.8%"},
      {"smiles": "COc1ccc(C2CC(=O)c3cnc(N4CCN(Cc5ccccc5)CC4)nc3C2)cc1", "note": "(stereo unspecified)", "cytotoxicity": "4.1%"},
      {"smiles": "C=CCNc1nc(NCc2ccccc2)c(C#N)c2c1CN(C)CC2", "cytotoxicity": "19.2%"},
      {"smiles": "COc1ccc(Cc2nc(-c3ccc(NC(=O)c4cccnc4)cc3)no2)cc1", "cytotoxicity": "33.9%"},
      {"smiles": "Cn1c(CNC(=O)Cc2ccc3c(c2)OCO3)nnc1SCc1ccccc1", "cytotoxicity": "-39.1%"},
      {"smiles": "C=Cn1ccnc1P(=S)(c1ccc2c(c1)c1ccccc1n2CC)c1nccn1C=C", "cytotoxicity": "63.9% (active)"},
      {"smiles": "O=C(Nc1c(C(=O)O)oc2ccc(Br)cc12)c1ccccc1", "cytotoxicity": "31.7%"},
      {"smiles": "Nc1c(C(=O)NC2CCCC2)c2nc3ccccc3nc2n1N", "cytotoxicity": "10.7%"},
      {"smiles": "CCc1nnc(NC(=O)CSc2nnc(Cc3cccn3C)n2C)s1", "cytotoxicity": "4%"},
      {"smiles": "O=C(Nc1ccc(-n2cnnn2)cc1)C1CCC1", "cytotoxicity": "-4.6%"},
      {"smiles": "O=C(c1cc(Cl)ccc1Cl)N1CCN(c2ccccn2)CC1", "cytotoxicity": "1.5%"},
      {"smiles": "Nc1nonc1C(=O)NCCNCc1cc(Br)ccc1OCc1ccc(F)cc1", "cytotoxicity": "54% (active)"},
      {"smiles": "Cn1nc(-c2ccc(Cl)cc2)c2cc(C(=O)NCCCN3CCCC3)sc21", "cytotoxicity": "54.3% (active)"},
      {"smiles": "O=C(CSc1nnc(-c2ccc(S(=O)(=O)N3CCCC3)cc2)o1)NCc1ccco1", "cytotoxicity": "-15.4%"},
      {"smiles": "Cc1ccc(-c2nnn(CC(=O)N(Cc3cccs3)C(C(=O)NC(C)(C)C)c3ccco3)n2)o1", "note": "(stereo unspecified)", "cytotoxicity": "-2.9%"},
      {"smiles": "O=C(Oc1c(Cl)cc(Cl)c2cccnc12)N1CCCCC1", "cytotoxicity": "10.8%"},
      {"smiles": "O=C(Nc1ccccc1)NC1(C(=O)NCCCN2CCOCC2)CCCCC1", "cytotoxicity": "0.6%"}
    ]}
  ]
}
